Source: PubChem BioAssay AID1745848 (National Center for Advancing Translational Sciences (NCATS), 2022)
The whole screen tested about 2,100 compounds, of which about 940 (45%) were called active. Inconclusive results (about 48%) are left out. Calls follow the shape of the dose curve; as a rule, active = well fitted inhibition curve with a large enough effect; inconclusive = small, poorly fitted or top-dose-only effect; inactive = no such curve, though single readings can be large or run the other way. So high a share suggests a set chosen from earlier hits. The list shows a part of the results.

test: Confirmatory qHTS for Inhibitors of ATXN expression; settings: ATXN2-luciferase reporter cells, luminescence, 24 h; series mostly up to 11.5 µM; also: nearly all actives have a fitted effect of over 65% in size
How it was run: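 Cells carrying ATXN2-luciferase reporter exposed 24 h at 37 C to compound. Viability then read by CellTiter-Fluor (25 uM GF-AFC, 30 min), followed by SteadyGlo luminescence; medium-only wells set 100% inhibition.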
Potency is read from the fitted curve at half-maximal effect.

SMILES	Potency
NC(=O)N/N=C/c1c(O)ccc2oc3c(c12)CCCC3	14.1 µM (active)
CC(C)(O)C#Cc1ccc([C@@H]2C[C@H]3CN(c4ccccc4)C(=O)[C@]34CCCN24)s1	5.01 µM (active)
COc1ccc(/C=N/NC(=O)c2nc(-c3ccccc3)n(-c3ccccc3)n2)c(O)c1	3.98 µM (active)
O=C(Nc1ccc[n+](CC(=O)c2cccc3ccccc23)c1)c1ccccc1	3.55 µM (active)
CCc1nc2ccccc2c(C(=O)OCC(=O)Nc2cccc(S(=O)(=O)NC3=NCCCCC3)c2)c1C	17.8 µM (active)
O=C(CNC(=O)c1ccccc1F)N/N=C/c1cc(Br)ccc1OC(=O)/C=C/c1ccco1	11.2 µM (active)
CC(=NNC(=O)c1ccncc1)c1ccc(O)cc1O	12.6 µM (active)
O=C(Nc1ccc(F)cc1)Nc1cc(OCC(F)(F)F)cc(OCC(F)(F)F)c1	3.55 µM (active)
O=C(Cn1nc2ccccc2n1)N/N=C/c1cc([N+](=O)[O-])ccc1O	3.16 µM (active)
COC(=O)c1ccc2c(c1)C(C)(C)C(/C=C/c1ccc(OC)c(OC)c1OC)=[N+]2C	3.55 µM (active)
C=CCOc1ccc(CNc2ccc3[nH]c(=O)[nH]c3c2)cc1OC	inactive
O=C1/C(=C/c2ccncc2)CCC/C1=C\c1ccncc1	5.62 µM (active)
Cc1cc(NC(=O)/C=C/C(=O)N(c2ccccc2C)C(C(=O)NC2CCCC2)c2ccc(F)cc2)no1 (stereo not given)	3.55 µM (active)
Cc1cc(Oc2ccc(Cl)cc2)nc(-c2ccccn2)n1	inactive
O=C1N/C(=N/N=C/c2ccccc2O)SC1Cc1ccc(F)cc1 (stereo not given)	15.8 µM (active)
NC(c1ccccc1)c1csc(NC(=O)Nc2ccccc2Oc2ccccc2)n1 (stereo not given)	3.16 µM (active)
COc1ccccc1-n1c(-c2ccccc2)c[n+]2c1CCc1ccccc1-2	7.94 µM (active)
COc1ccccc1C(=O)Nc1nc(-c2ccc(S(=O)(=O)N3CCOCC3)cc2)cs1	3.98 µM (active)
CC[C@]12c3[nH]c4ccc(Cl)cc4c3CCN1C(=O)[C@@H](CC(=O)NCC13CC4CC(CC(C4)C1)C3)C[C@@H]2C(=O)N1CCN(C(=O)C2CC2)CC1	28.2 µM (active)
CC(C)C1C(=O)N(Cc2cn(CCC3OCCO3)nn2)CCS(=O)(=O)N1Cc1ccc(-c2ccc(Cl)cc2)cc1 (stereo not given)	31.6 µM (active)
Cc1ccnc(N2C(=O)c3cccc4c([N+](=O)[O-])ccc(c34)C2=O)c1	28.2 µM (active)
O=C(N/N=C/c1c(O)ccc2ccccc12)c1cccnc1	3.16 µM (active)

SMILES	Potency
Cc1cc(C)c(C(O)c2ncc(-c3cccc4ccccc34)[nH]2)c(C)c1 (stereo not given)	inactive
Oc1ccccc1C(Nc1nccs1)c1ccc2cccnc2c1O (stereo not given)	2.82 µM (active)
O=C(/C=C/c1ccccc1)c1cc(Br)ccc(=O)c1O	28.2 µM (active)
Cc1ccccc1C(=O)N1CCN(c2ccc(NC(=O)c3ccc4c(c3)OCCO4)cc2)CC1	3.98 µM (active)
COCCCNCCCOc1ccc(Cl)cc1C(C)(C)C	15.8 µM (active)
O=C(N/N=C/c1ccc(O)cc1O)c1ccc(CN2C(=O)c3cccc4cccc2c34)cc1	2 µM (active)
COC1C=CC=C(C)C(=O)NC2=CC(=O)C(N)=C(CC(C)CC(OC)C(O)C(C)C=C(C)C1OC(N)=O)C2=O (stereo not given)	0.282 µM (active)
CN(C)CCNCCCNc1c2ccccc2nc2cccc([N+](=O)[O-])c12	0.0891 µM (active)
CCc1ccc(-c2nc(CS(=O)CC(=O)NCc3ccco3)c(C)o2)cc1 (stereo not given)	0.398 µM (active)
O=C(COc1ccc(F)cc1)N/N=C/c1cccc2cccnc12	3.55 µM (active)
Clc1ccc2c(NCc3ccccc3)ccnc2c1	15.8 µM (active)
Oc1c(C(c2ccccn2)N2CCC(Cc3ccccc3)CC2)cc(Cl)c2cccnc12 (stereo not given)	28.2 µM (active)
CN(c1ccccc1)S(=O)(=O)c1cccc(NC(=O)c2cc(=O)c3ccccc3o2)c1	28.2 µM (active)
CC1(C)Cc2c(c(N3CCOCC3)nc3sc4c(NN)ncnc4c23)CS1	8.91 µM (active)
Cc1n(Cc2ccccc2)c2ccccc2[n+]1Cc1ccccc1	inactive
NC(Cc1ccc(Cl)cc1)c1csc(NC(=O)Nc2ccccc2-c2ccccc2)n1 (stereo not given)	3.16 µM (active)
COc1cc(OC)cc(-c2cc3nc(C)c(CCC(=O)O)c(C)n3n2)c1	0.562 µM (active)
Cn1c(=O)c2cc(NC(=O)Nc3cccnc3)ccc2n1Cc1ccc(Cl)cc1	inactive
O=C(N/N=C/c1ccc([N+](=O)[O-])s1)c1ccccc1Br	14.1 µM (active)
O=C(Nc1cccc2c1CCCC2)c1cc([N+](=O)[O-])ccc1Cl	15.8 µM (active)
O=C(Oc1c(CN2CCOCC2)cc(Cl)c2cccnc12)c1ccccc1	3.55 µM (active)
CCCCCCc1cc2cc(S(=O)(=O)c3ccc(C)cc3)c(=O)oc2cc1O	inactive

SMILES	Potency
O=C(CCCOc1ccc(Cl)cc1Cl)N/N=C/c1ccccc1O	2.82 µM (active)
COc1ccccc1CNc1nc(NCc2ccc(NC(C)=O)cc2)c2sccc2n1	3.16 µM (active)
COc1cccc(/C=N/NC(=O)Cn2nc(C)c([N+](=O)[O-])c2C)c1O	14.1 µM (active)
CC[C@H]1CN2CCc3cc(OC)c(OC)cc3[C@@H]2C[C@@H]1C[C@H]1NCCc2cc(OC)c(OC)cc21	0.0447 µM (active)
Cc1cc(SCC(=O)NN)c2cc(Br)ccc2n1	inactive
CCOC(=O)c1c(-c2ccccc2)oc2cc(CN(C)C)c(O)c(CN(C)C)c12	3.16 µM (active)
Nc1ncn([C@@H]2O[C@H](CO)[C@@H](O)[C@H]2O)c(=O)n1	3.98 µM (active)
CC[n+]1ccccc1/C=C1\Sc2ccc(C)cc2N1C	8.91 µM (active)
CC(=O)N(C1=C(Cl)C(=O)c2ccccc2C1=O)C1CCCCC1	8.91 µM (active)
O=S(=O)(c1ccc(Cl)cc1)N1CCN(Cc2ccc(O)c3ncccc23)CC1	3.55 µM (active)
Cc1cc(SCC(=O)N/N=C/c2ccc(O)cc2O)nc2ccccc12	11.2 µM (active)
CCC(=O)NC(c1ccco1)c1cc(Br)c2cccnc2c1O (stereo not given)	11.2 µM (active)
Cc1cc(/C=N/n2cnnc2)c(C)n1-c1ccc(OCc2ccc(Cl)cc2Cl)cc1	7.94 µM (active)
O=C(N/N=C(\Cc1ncc[nH]1)c1ccccc1)c1cccnc1	3.16 µM (active)
O=C(Nc1ccc(OCC(F)(F)C(F)F)c(C(F)(F)F)c1)c1ccc(Cl)cc1	3.55 µM (active)
CC1(C)COCN1S(=O)(=O)c1ccc(C(=O)Nc2nnc(-c3ccc(Cl)s3)o2)cc1	1.12 µM (active)
O=C(N/N=C/c1ccc([N+](=O)[O-])s1)c1ccccc1	12.6 µM (active)
O=C(CNS(=O)(=O)c1ccc([N+](=O)[O-])cc1)N/N=C/c1ccc(O)cc1O	3.16 µM (active)
CCOc1ccc(NS(=O)(=O)c2ccc(C(=O)NNC(=O)c3ccccc3O)cc2)cc1	15.8 µM (active)
CSc1sc(-c2nnc(SCC(=O)Nc3ccc(Cl)cc3)n2C)c2c1C=CCC2	inactive
Cc1ccc(NS(=O)(=O)c2ccc(C(=O)NNC(=O)c3ccccc3O)cc2)cc1	14.1 µM (active)
OC(CNCCc1ccccc1)COc1ccc(OCC(O)CNCCc2ccccc2)cc1 (stereo not given)	12.6 µM (active)

SMILES	Potency
N#CC1=C(N)N2C(=C(C#N)C1c1cccc(Br)c1)Nc1ccccc12 (stereo not given)	3.16 µM (active)
Cc1ccc(S(=O)(=O)Nc2cccc3cccnc23)cc1	8.91 µM (active)
CCN(CC)S(=O)(=O)c1cccc(C(=O)N/N=C(\C)c2ccc(O)cc2O)c1	3.16 µM (active)
CCCC(=O)NC(c1ccc(OC)cc1)c1ccc2cccnc2c1O (stereo not given)	2.24 µM (active)
Cc1cc(C)n(-c2nc(Nc3ccccc3C(F)(F)F)nc(-n3nc(C)cc3C)n2)n1	3.16 µM (active)
O=C(N/N=C(\c1ccccc1)c1ccccn1)c1ccccc1Cl	3.55 µM (active)
CCN1CCN(c2ccc(S(=O)(=O)N3CCCCC3)cc2NC(=O)c2ccc([N+](=O)[O-])s2)CC1	3.16 µM (active)
c1ccc2c(c1)c1c(c3ccccc32)CN2CCCC2C1 (stereo not given)	inactive
CCCCCn1c(=O)c2ccccc2n2c(CCl)nnc12	15.8 µM (active)
CCn1c2ccccc2c2cc(NC(=O)COC(=O)Cc3cn4ccsc4n3)ccc21	1.26 µM (active)
CC1(C(=O)N/N=C/c2ccc([N+](=O)[O-])o2)CC1(Br)Br (stereo not given)	22.4 µM (active)
O=C(CCC(=O)Nc1cc(C(F)(F)F)ccc1Cl)N/N=C\c1cc([N+](=O)[O-])ccc1O	3.16 µM (active)
CSc1cccc(NC(=O)c2ccc(CN3CCc4ccccc4C3)cc2)c1	4.47 µM (active)
CCCCOc1ccc(C(=O)NNC(=O)c2cnccn2)cc1OC	17.8 µM (active)
COc1ccccc1N1CCN(c2ccnc3cc(Cl)ccc23)CC1	12.6 µM (active)
Cn1c(/C=C/c2cccc([N+](=O)[O-])c2)c([N+](=O)[O-])c(=O)n(C)c1=O	25.1 µM (active)
O=C(N/N=C/c1cc(Br)ccc1OC(=O)c1ccc(Br)cc1)c1ccncc1	2.82 µM (active)
Cc1cnc(NC(=O)C2CC(=O)N(c3cccc(Cl)c3)C2)s1 (stereo not given)	0.112 µM (active)
O=C1C=CCC(/C=C/c2ccccc2)O1 (stereo not given)	6.31 µM (active)
